Screens as filed in PubChem.
DAX1 inh-1 = DAX1 (NR0B1) inhibitors, primary screen, cell-based, HEK293, Gal4-DAX1, luciferase luminescence; HEK293 Gal4-DAX1 luciferase reporter; AID 504766, 2011; actives 0.99% (n = 340,000); Nuclear receptor subfamily 0 group B member 1 (Homo sapiens), P51843; inhibition, % at 6.75 µM;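 active = inhibition above the mean over all tested compounds plus 3 SD, cut at about 4.2% in these data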;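 note: 0% = DAX1-transfected cells with DMSO and 100% = empty-vector control cells with DMSO; inhibition shows as a rise in luminescence from relieved DAX1 repression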
Target sequence (P51843 207-470 limits assumed): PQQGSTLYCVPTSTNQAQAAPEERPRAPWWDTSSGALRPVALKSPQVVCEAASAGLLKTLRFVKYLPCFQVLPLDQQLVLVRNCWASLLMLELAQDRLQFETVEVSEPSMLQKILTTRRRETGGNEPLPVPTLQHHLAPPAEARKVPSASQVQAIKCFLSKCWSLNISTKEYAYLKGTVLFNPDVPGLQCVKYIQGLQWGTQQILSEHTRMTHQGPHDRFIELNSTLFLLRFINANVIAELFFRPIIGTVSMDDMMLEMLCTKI
ssDAF12 agonist = S. stercoralis DAF-12 nuclear receptor activators, primary screen, cell-based, luminescence, HEK293, GRIP1 co-expression, lit1-tk-luc | HEK293 ssDAF-12/GRIP1 lit1-tk-luc reporter; % of 3 µM dafachronic acid response | activation, % at 6.8 µM | actives 1% (n = 370,000) | Nuclear hormone receptor DAF-12 (Strongyloides stercoralis);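 active = activation above the mean over all tested compounds plus 3 SD, cut at about 0.9% in these data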;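 note: 0% = DMSO-only wells and 100% = 3 µM delta7-dafachronic acid wells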
hgDAF-12 ag = H. glycines DAF-12 receptor agonists, primary screen, cell-based, luminescence, HEK293, GAL4 fusion, UAS-luciferase; activation, % at 6.8 µM; AID 687014, 2013; actives 1.8% (n = 370,000); HEK293 GAL4-hgDAF12 UAS-luciferase reporter, agonist luminescence; normalized to butyrate control;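 active = activation above a cutoff set at the mean of all screened compounds plus 3 SD, cut at about 10% in these data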;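 note: 0% = DMSO wells and 100% = sodium butyrate wells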
SMARCA2 activ = SMARCA2 (BRM) function activators, primary screen, cell-based, luminescence, high throughput | MG213 cells, MMTV-luciferase reporter, dexamethasone, overnight | activation, % at 9.1 µM | actives 1% (n = 370,000) | AID 652017, 2013; in the data active = activation above about 7.8%;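 note: 0% = vehicle wells and 100% = reference activator wells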
hcDAF-12 act = H. contortus DAF-12 nuclear receptor activators, primary screen, cell-based, luminescence, HEK293, lit1-tk-luc reporter | HEK293 hcDAF-12 lit1-tk-luc reporter; 0% DMSO, 100% Δ7-dafachronic acid | activation, % at 6.8 µM | actives 1.4% (n = 370,000);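 active = activation above the mean of all tested compounds plus 3 SD, cut at about 5.5% in these data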;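 note: 100% = response to 3 µM Δ7-dafachronic acid high control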
DAX1 inh-2 = DAX1 (NR0B1) inhibitors on StAR promoter, primary screen, cell-based, luminescence, SF-1 (NR5A1), full-length DAX-1; AID 652010, 2013; HEK293T StAR-luciferase reporter, SF-1/DAX-1 repression relief; actives 1.1% (n = 370,000); inhibition, % at 6.8 µM;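 active = inhibition above the mean over all tested compounds plus 3 SD, cut at about 3.6% in these data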;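 note: 0% = DAX-1 cells with DMSO and 100% = cells lacking DAX-1 with DMSO; higher inhibition means more luminescence from relief of DAX-1 repression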
SMARCA2 act conf = SMARCA2 (BRM) function activators, confirmation, cell-based, luminescence, triplicate; actives 30% (n = 3,500); shares compounds with SMARCA2 activ; MG213 cells, MMTV-luciferase with dexamethasone, overnight; MG213 cells expressing E1A, Rb sequestered; DMSO wells 0%, reference activator 100%; activation, % at 9.1 µM;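 active = activation above its plate's cutoff, the mean activation of tested wells plus 3 SD, cut at about 7.9% in these data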
GAL4-VP16 Luc = GAL4-VP16 luciferase reporter activation, counter-screen for SMARCA2 (BRM) activator project, cell-based, pG5luc, luminescence, high throughput. shares compounds with SMARCA2 activ. HEK293 GAL4-VP16 pG5luc reporter; scaled: DMSO wells 0%, SAHA wells 100%. activation, % at 9.1 µM. actives 41% (n = 3,500). AID 686939, 2013;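 active = activation above the solvent-only control well mean plus 3 SD, averaged across control plates, cut at about 5.2% in these data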
* = called active by the depositor; x = no result given. A selection: hits, their analogues and other compounds. The true share with any hit is near 4.8%.

SMILES	DAX1 inh-1	ssDAF12 agonist	hgDAF-12 ag	SMARCA2 activ	hcDAF-12 act	DAX1 inh-2	SMARCA2 act conf	GAL4-VP16 Luc
O=C1OCC(CO)(CO)N=C1NNc1cc(Cl)ccc1Cl	0	1	3	1	4	0	x	x
Cc1cccc(N2CCN(C(=O)C3CCN(S(=O)(=O)c4c(C)noc4C)CC3)CC2)c1C	0	-1	-1	-3	-1	0	x	x
O=C(/C=C/c1ccc(Cl)cc1Cl)N1CCN(c2ccc([N+](=O)[O-])c(N3CCOCC3)c2)CC1	0	-1	-2	9.9*	1	0	0	2
COC(=O)c1ccc(CC(=O)c2nc3ccccc3s2)cc1	-1	1.0*	1	10*	4	1	8.8*	6.9*
O=c1c(-c2ccco2)nc2ccccc2n1C(CCc1ccccc1)c1nc2ccccc2[nH]1 (stereo unspecified)	x	-1	6	11*	-1	0	-2	2
COc1cc(C=Nn2c(-c3cc(-c4ccccc4)n[nH]3)n[nH]c2=S)ccc1OC(C)=O	x	-2	4	14*	-2	-1	10*	3
CC(=O)Nc1ccc(-c2ccc(NC(C)=O)c(O)c2)cc1O	1	0	1	2	0	1	x	x
N/C(=N\OC(=O)c1cccs1)c1cccc([N+](=O)[O-])c1	1	0	6	11*	2	1	2	6.5*
O=C(Oc1cccc(-c2cnc3ccccc3n2)c1)c1ccco1	3	1	10	10*	6.5*	2	8.7*	13*
CCCCn1ccnc1C(=O)c1cc(S(=O)(=O)N2CCOCC2)ccc1C	-2	-2	-4	-5	-4	-1	x	x
CCOc1ccc(NC(=O)CN(c2ccc(OC)cc2)S(C)(=O)=O)cc1	0	-1	5	5	2	2	x	x
O=C(COc1ccccc1/C=C1\SC(=O)NC1=O)Nc1ccccc1	-2	-1	-1	-3	1	-1	x	x
COc1cc(NC(=O)C(=O)NCCN2CCNCC2)c(OC)cc1Cl	0	-1	3	-2	0	0	x	x
COc1ccc(C2=NN(S(C)(=O)=O)C(c3cccs3)C2)cc1 (stereo unspecified)	1	0	5	10*	1	3	8.1*	6.5*
Cc1ccccc1-n1ncc2c1CC(C)(C)CC2NC(=O)CCC1=NNC(=O)CC1 (stereo unspecified)	1	-1	0	-4	0	0	x	x
COCC1CCN(C(=O)c2ccc(OC)c(OC3CCN(C(C)C)CC3)c2)CC1	1	-1	1	0	-2	-1	x	x
O=C(Nc1ccc2c(c1)[nH]c(=O)c1ccccc12)C(F)(F)F	2	-1	0	-4	0	0	x	x
O=C(CSc1nnc(-c2ccc(O)cc2)o1)Nc1cccc(O)c1	2	0	6	3	2	1	x	x
CC(NC(=O)c1ccco1)C(=O)N1CCN(c2ccccc2)CC1 (stereo unspecified)	2	0	0	-4	0	0	x	x
O=C(Nc1ccc(F)cc1F)c1ccc2nc(N3CCOCC3)sc2c1	-1	-1	-2	-5	-1	0	x	x
Cc1ccnc(N(C(=O)c2cccs2)C(=O)c2cccs2)c1	3	0	13*	11*	2	2	8.3*	6.8*
Cc1ccsc1C(=O)N1CCC1(C)C(=O)NS(=O)(=O)c1ccccc1C(F)(F)F (stereo unspecified)	x	-1	-1	-2	0	0	x	x
CCc1ccc(N2C(=O)CC(N3CCN(c4ccccn4)CC3)C2=O)cc1 (stereo unspecified)	3	-2	0	0	-2	0	x	x
O=C1C(=Cc2ccco2)CCCC1=Cc1ccco1	-1	0	1	8.1*	2	3	16*	7.2*
O=C(Oc1ccccc1/C=C\C(=O)c1cc2ccccc2o1)c1ccccc1	0	0	10	8.7*	6.2*	1	2	9.6*
CC(=O)N1c2ccc(S(=O)(=O)N3CCC(C(=O)NCc4ccc(C)cc4)CC3)cc2CC1C (stereo unspecified)	-1	-1	-3	11*	-2	0	-2	1
